# Measurements from PubChem BioAssay AID504660 (National Center for Advancing Translational Sciences (NCATS), 2011).
# Hit rate of the full screen: of about 360,000 compounds, about 3,700 (1%) were called active. The full list was thinned out, with actives kept by preference. A number with no mark means an inactive call. No stated cut-off is given here; in the data, active means activation above about 30%; inactive means the rest.
# Target: D(1A) dopamine receptor (Homo sapiens) (UniProt P21728)
# Assay: Allosteric Agonists of the Human D1 Dopamine Receptor: qHTS; further: 0% is about no effect
# Conditions: HEK293 T-REx D1 cells, calcium flux, agonist mode; at 2 µM; active compounds read high
# In short: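 Tetracycline-induced HEK293 TREx D1 cells, force-coupled to calcium signalling, were dye-loaded with a no-wash calcium kit. Compound was pin-added after a 10 s baseline. Fluorescence was read kinetically at 1 cycle/s for 180 s, with calcium rises flagged as agonism.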
# Sequence of D(1A) dopamine receptor (Homo sapiens) (P21728 whole entry, looked up): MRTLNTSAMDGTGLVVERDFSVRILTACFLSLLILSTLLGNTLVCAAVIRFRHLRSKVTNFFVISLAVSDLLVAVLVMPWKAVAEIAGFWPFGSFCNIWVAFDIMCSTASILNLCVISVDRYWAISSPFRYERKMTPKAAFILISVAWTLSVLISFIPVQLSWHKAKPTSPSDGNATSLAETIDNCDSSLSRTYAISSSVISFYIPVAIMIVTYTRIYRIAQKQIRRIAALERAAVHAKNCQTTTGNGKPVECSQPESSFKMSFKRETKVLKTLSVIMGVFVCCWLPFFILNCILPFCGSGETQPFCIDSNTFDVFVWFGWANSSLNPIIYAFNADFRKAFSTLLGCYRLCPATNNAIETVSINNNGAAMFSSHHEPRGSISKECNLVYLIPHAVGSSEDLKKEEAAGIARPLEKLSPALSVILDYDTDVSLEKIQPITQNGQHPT
row,Structure (SMILES),activation
1,Cc1noc(/C=C/N(C)C)c1S(=O)(=O)N1CCCC(C(=O)Nc2cccc(F)c2)C1 (stereo not given),5.84%
2,Cc1nn(-c2ccc(N3CCCCC3)nn2)c(C)c1CCC(=O)NCc1ccccc1F,-0.954%
3,COc1cccc(C(=O)c2sc3nc(-c4ccccc4)cc(C(F)(F)F)c3c2N)c1,171% (active)
4,Cc1ccc(C)c(NC(=O)Cn2ccn(-c3ccc(F)cc3)c(=O)c2=O)c1,10.6%
5,CC1=CC2=NC(=O)/C(=C/c3coc4ccccc4c3=O)C(=N)N2O1,227% (active)
6,Nc1ccc2nc3c(=O)[nH]c(=S)[nH]c3nc2c1,108% (active)
7,Cc1c2cnn(-c3ccccc3)c(=O)c2c(C)n1CCCC(=O)N1CCN(C)CC1,0.261%
8,Cc1cc(C)c2sc(NC(=O)c3ccc(S(=O)(=O)N4CCCC4)cc3)nc2c1,-0.497%
9,COc1cccc(-n2ccn(CC(=O)NCc3ccc(C)cc3)c(=O)c2=O)c1,14.3%
10,Cc1cccc(NC(=O)c2cc3c(C)nn(-c4ccccc4)c3s2)c1,2.46%
11,c1ccc(C[C@H]2CNCCN2CCC23CC4CC(CC(C4)C2)C3)cc1,39.5% (active)
12,COc1ccc(C(CCNCc2ccccc2F)c2ccc(F)cc2)cc1 (stereo not given),41.1% (active)
13,Cc1oc(C)c2c(=O)cc(-c3ccc4c(c3)OCO4)cc(OC(=O)c3ccc(Cl)cc3)c12,5.82%
14,O=C(c1cccs1)c1cn(CCOc2ccc(Cl)cc2)c2ccccc12,-1.61%
15,CCC(Oc1ccccc1)C(=O)NCc1cccnc1 (stereo not given),1.93%
16,O=S(=O)(c1ccc2c(c1)OCCO2)N1CCN(S(=O)(=O)c2cc(F)ccc2F)CC1,6.6%
17,CCOC(=O)N1CCc2c(sc3c2c(=O)n(Cc2ccccc2)c(=O)n3CC(=O)Nc2cccc(C)c2)C1,47.3% (active)
18,O=C(O)CCC(=O)Nc1ccc(N2CCOCC2)cc1,4.21%
19,Cc1cccc(NC(=O)N2CCC(CN3CCc4ccccc4C3)CC2)c1C,6.8%
20,O=[S+]([O-])(c1ccc2c(c1)OCCO2)N1CCN([S+](=O)([O-])c2c(Cl)cc(Cl)cc2Br)CC1,0.0145%
21,CCOc1cc(/C=C(\C#N)c2nc(-c3cccs3)c(NC(C)=O)s2)ccc1O,115% (active)
22,Cc1ccc(N(C)C(=O)C2CCN(S(=O)(=O)c3ccc4c(c3)CCCN4C(=O)C3CCC3)CC2)cc1,5.77%
23,O=C(Cn1cc(SCc2ccccc2)c2ccccc21)N1CCCCC1,0.868%
24,CCOc1ccc(CNC(=O)C2CCCN(S(=O)(=O)N(CC)c3ccc(OCC)cc3)C2)cc1 (stereo not given),-0.432%
25,O=C(Nc1cccc(-c2nc3ccccc3o2)c1)c1cccc(Br)c1,11.1%
26,CCOC(=O)/C(C#N)=C/c1ccc(N2CCN(Cc3ccccc3)CC2)cc1,46.5% (active)
27,Cc1ccccc1CNC(=O)Cn1c(C)c2cnn(-c3ccccc3)c(=O)c2c1C,3.52%
28,O=C(C[n+]1cc(Br)cc2ccccc21)c1ccc(F)cc1,39.6% (active)

row,Structure (SMILES),activation
1,CCOc1cccc2c1N[C@@H](c1ccc(C(=O)O)cc1)[C@H]1CC=C[C@@H]21,7.61%
2,COC(=O)CN1C(=O)CSc2ccc(S(=O)(=O)Nc3cc(C)ccc3C)cc21,-2.48%
3,CCOC(=O)c1c(C)[nH]c(CCC(=O)NCCCN2CCN(c3cc(C)ccc3C)CC2)c1C,22.5%
4,COc1cccc(C(=O)NC2CCN(C#N)CC2)c1,0.293%
5,Cc1ccc2c(c1)N(C(=O)CCC(=O)NCc1ccccc1F)CC(C)O2 (stereo not given),1.03%
6,CCOC(=O)c1cc(-c2ccccc2)n(CCC(=O)Nc2ccccc2CC)c1C,5.65%
7,Cc1cccc(OCC(O)Cn2c(=N)n(CCN3CCOCC3)c3ccccc32)c1 (stereo not given),0.333%
8,CCOc1ccc(N(CC)S(=O)(=O)N2CCCC(C(=O)NCc3ccc(SC)cc3)C2)cc1 (stereo not given),15.3%
9,O=C(/C=C/c1cn(CC(O)CN2CCc3ccccc32)c2ccccc12)c1ccc(Br)cc1 (stereo not given),11.4%
10,O=C(NCc1ccccc1)C(=O)NCC(c1ccco1)S(=O)(=O)c1ccc(Cl)cc1 (stereo not given),0.796%
11,CCOC(=O)C1CCN(S(=O)(=O)c2c(C)noc2C)CC1,0.879%
12,O=Cc1cn(-c2ccccc2)nc1-c1ccccn1,-0.0617%
13,Cc1[nH]c2ccccc2c1C(c1ccccc1)c1cccs1 (stereo not given),0.783%
14,COc1cc(OC)c(OC)cc1/C=C/c1nc2cc3ccccc3cc2c(=O)n1-c1ccc(F)c(Cl)c1,0.411%
15,OCCn1c(-c2ccccc2)csc1=Nc1ccccc1,0.78%
16,Cc1ccc(-c2cc(C(F)(F)F)c(C#N)c(SCC(=O)Nc3ccccc3)n2)cc1,76.6% (active)
17,Cc1ccc2nsnc2c1NC(=O)c1ccccc1[N+](=O)[O-],6.33%
18,COc1ccc(NC(=O)Cn2c(=O)cc(C)c3c(C)nn(-c4cccc(Cl)c4C)c32)cc1OC,0.131%
19,Cc1csc2nc(COC(=O)c3ccccc3NC(=O)c3ccccc3Cl)cc(=O)n12,3.01%
20,CCOC(=O)c1cc2c(=O)n3ccccc3nc2n(Cc2ccco2)c1=NC(=O)c1ccc(F)cc1,-0.478%
21,Cc1c(CCOC(=O)CC23CC4CC(CC(C)(C4)C2)C3)sc[n+]1Cc1ccc([N+](=O)[O-])cc1,35.6% (active)
22,Cc1cccc(NC(=O)Cn2c(C(F)(F)F)nc3ccccc32)c1C,2.74%
23,O=C(c1ccc2c(c1)N(Cc1ccccc1)C(=O)c1ccccc1S2(=O)=O)N1CCCC1,0.455%
24,Cc1cccc(NC(=O)N2CCCCCC2)c1C,0.571%
25,COc1ccccc1C(=O)Nc1c(C(=O)N(C)Cc2ccccc2)sc2nc(C)c(Cl)c(C)c12,1.11%
26,CCOc1ccc(CNC(=O)c2cc(=O)[nH]c3ccc(S(=O)(=O)N4CCCCC4)cc23)cc1,-3.81%
27,CCc1cccc(NC(=O)c2cnc(N3CCOCC3)c3ccccc23)c1,-0.292%
